From PubChem
Compounds with a hit are over-represented: about 6.9% of the library has one in this group of screens.
PLK1 PBD inh: PLK1 (human) polo-box domain binding inhibition. P53350. Plk1 PBD binding of FITC phosphopeptide, fluorescence polarization. Potency, µM, for inactives: max response, negative = inhibition, actives largely listed as inhibitors. 360,000 tested, 2.8% active. AID 720504; further: series mostly up to about 57 µM; on the % scale 0 is the no-effect control and ±100 the full control effect; nearly all actives have a fitted effect of over 65% in size
L3MBTL1 block: blocks human L3MBTL1; Q9Y468; AlphaScreen L3MBTL1–H3K9me1 peptide binding; Potency, µM (series often up to 57.1 µM), for the others: at the top dose activity, negative = inhibition, most hits filed as inhibitors; 230,000 tested, 0.66% active; AID 485360; further: on the % scale 0 is the no-effect control and ±100 the full control effect; nearly all actives have a fitted effect of over 60% in size
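First, the protein-peptide complex forms for 30 min at room temperature (L3MBTL1 50 nM, biotinylated H3K9me1 peptide 75 nM). Next, compounds are pin-transferred and incubated 30 min. Finally, AlphaScreen beads are added and read after 30 min.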
HP1b chromo inh: blocks HP1-beta chromodomain binding to methylated histone tails; P83916; AlphaScreen HP1-beta / biotin-H3K9me3 peptide binding; Potency, µM (top dose mostly 114 µM), inactives show top-dose activity change, negative = inhibition, most hits filed as inhibitors; 390,000 tested, 0.56% active; further: nearly all actives have a fitted effect of over 70% in size
Target sequence (P83916 whole entry, looked up): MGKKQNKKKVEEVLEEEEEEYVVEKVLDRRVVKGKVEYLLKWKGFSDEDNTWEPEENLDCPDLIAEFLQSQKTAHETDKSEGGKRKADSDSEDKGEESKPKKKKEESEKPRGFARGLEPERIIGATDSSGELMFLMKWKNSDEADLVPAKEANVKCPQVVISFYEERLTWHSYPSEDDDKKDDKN
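HP1-beta protein (50 nM final) preincubated 30 min at room temperature with biotinylated H3(1-18)K9me3 peptide (50 nM) in PBS pH 7.4, 0.01% Tween-20, then compound added for 30 min. AlphaScreen streptavidin donor/nickel chelate acceptor beads (10 ug/mL final), 30 min dark, luminescence read.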
VDR inhibitor: inhibitors of human vitamin D receptor; P11473; VDR-SRC2-3 peptide fluorescence polarization, 2 h; AID 504847; Potency, µM, for the others: max response, negative = inhibition, usual class: inhibitors; 400,000 tested, 0.93% active; further: on the % scale 0 is the no-effect control and ±100 the full control effect
Target sequence (P11473 whole entry, looked up): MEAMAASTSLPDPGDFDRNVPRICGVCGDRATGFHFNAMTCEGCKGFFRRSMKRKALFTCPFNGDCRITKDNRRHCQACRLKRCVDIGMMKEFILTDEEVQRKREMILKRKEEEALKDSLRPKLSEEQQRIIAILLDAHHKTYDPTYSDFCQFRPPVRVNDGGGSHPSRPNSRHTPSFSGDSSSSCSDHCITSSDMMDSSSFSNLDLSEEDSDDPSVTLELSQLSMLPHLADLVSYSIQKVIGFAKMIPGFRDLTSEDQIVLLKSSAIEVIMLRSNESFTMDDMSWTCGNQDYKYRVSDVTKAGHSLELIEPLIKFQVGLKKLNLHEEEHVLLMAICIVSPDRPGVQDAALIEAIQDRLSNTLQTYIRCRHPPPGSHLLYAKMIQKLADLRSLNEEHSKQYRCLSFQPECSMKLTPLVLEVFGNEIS
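Inhibition of the VDR/SRC2-3 peptide interaction is quantified by fluorescence polarization. Compounds (23 nl, pintool) incubate with the reagents for 2 hours at ambient room temperature.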
JMJD2A Tudor: inhibitors of human JMJD2A Tudor domain. AID 504339. AlphaScreen JMJD2A-Tudor / H3K4me3 peptide binding. 390,000 tested, 4.4% active. O75164. Potency, µM (doses to about 114 µM), for inactives: top-dose activity change, negative = inhibition, hits mostly inhibitors; further: on the % scale 0 is the no-effect control and ±100 the full control effect; nearly all actives have a fitted effect of over 50% in size
BAZ2B inh: BAZ2B (human) inhibition. 360,000 tested, 4.4% active. Q9UIF8. AlphaScreen BAZ2B-H3K14Ac peptide displacement. Potency, µM (series often up to 114 µM), for inactives: at the top dose activity change, negative = inhibition, most hits filed as inhibitors; further: on the % scale 0 is the no-effect control and ±100 the full control effect; nearly all actives have a fitted effect of over 60% in size
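Multi-concentration screen (max 110 uM) measuring displacement of acetylated histone H3 peptide from BAZ2B by AlphaScreen, using 50 nM protein, 50 nM peptide and 10 ug/mL streptavidin donor plus Ni-chelate acceptor beads.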
* hit, by the source's call; ? = inconclusive; nt = no result given; ! = not confirmed by another sample; [ ] = dose if it differs, or a comment. The call rests on the fitted dose curve; in most records, active means well fitted curve in the direction sought with a large enough effect; inconclusive means small, poorly fitted or top-dose-only effect, or another doubt; inactive means no such curve, though single readings can be large; an effect the other way counts as inactive or inconclusive. Potency means the concentration at half of the fitted maximal effect.

SMILES	PLK1 PBD inh	L3MBTL1 block	HP1b chromo inh	VDR inhibitor	JMJD2A Tudor	BAZ2B inh
Cc1cc(Cl)cc(Br)c1OCCCCn1cncn1	-1%	1%[11.4 µM]	?	-8%	3.5µM*	50µM*
Clc1ccc(-c2ncc3ccccn23)cc1	-10%	-17%	17%	0%	-15%	?
Cc1ccc(/C=C/C(=O)Nc2cc(S(N)(=O)=O)ccc2O)cc1	21µM*	6%	?	?	-24%	-31%
NC(=O)c1c(NC(=O)C2CCCO2)sc2c1CCCC2 (stereo not drawn)	11µM*	-4%	?	-28%	?	-29%
CCOC(=O)C1=C(C)N=c2s/c(=C\c3ccc(O)c([N+](=O)[O-])c3)c(=O)n2C1c1ccccc1OC (stereo not drawn)	?	-9%	?	-2%	10µM*	8.9µM*
CCNc1ncc2nc(-c3ccc(F)cc3)c(=O)n(-c3ccccc3)c2n1	nt	nt	nt	-18%	nt	nt
Cc1ccc(S(=O)(=O)n2ccc3c2CCCC3=O)cc1	27µM*	nt	-5%	?	?	-24%
COc1cc(/C=N/n2c(COc3ccccc3)n[nH]c2=S)cc(Br)c1O	-24%	nt	-19%	-15%	13µM*	-29%
Oc1ccc(CN2CCN(c3ccccc3)CC2)c2cccnc12	-28%	0%	22%	15%	-31%	?
COc1ccc(NC(=O)CSc2ccccc2)cc1S(=O)(=O)N1CCOCC1	-15%	nt	26%	-5%	-8%	-3%
Cc1ccc(S(=O)(=O)N2[C@@H](c3cccc(Cl)c3)C(C(=O)O)=CC[C@H]2c2cccc(Cl)c2)cc1	27µM*	8%	10%	-18%	-32%	8%
CCOc1ccccc1NC(=S)/C(=C(\[O-])c1ccc2c(c1)OCCO2)[n+]1ccc(CC)cc1	21µM*	nt	?	44%	-34%[57.1 µM]	?
O=C(CNS(=O)(=O)c1ccc(Cl)c(C(F)(F)F)c1)NC1CCCCCC1	2%	-5%	36%	-13%	12%	6%
COc1cc(OC)cc(C(=O)N2CCN(C3CCC(C)CC3)CC2)c1 (stereo not drawn)	3%	nt	?	25%	56µM*	nt
COc1ccc(CN2CCN(CCc3ccccc3)C(CCO)C2)cc1Cn1cncn1 (stereo not drawn)	-19%	-5%	23%	8%	-11%	-10%
O=C(NC1CCCCC1)C(c1cccnc1)N(CCc1ccccc1)C(=O)Cc1cccs1 (stereo not drawn)	27µM*	-4%	?	?	-30%[57.1 µM]	-5%
Cc1ccc2c(c1)C1C=CCC1C(C(=O)O)N2 (stereo not drawn)	nt	3.2µM*	nt	nt	nt	6.3µM*
NNC(=O)c1[nH]c2ccc(Br)cc2c1-c1ccccc1	-5%	-19%	-1%	?	-23%	-4%
Cc1nc2[nH]c(=S)n(C)c(=O)c2nc1C	-8%	3%	15%	-12%	89µM*	-11%
COc1ccc(-n2cnc3ccccc32)cc1	-7%	nt	20%	-9%	-5%	5%
O=C(COC(=O)Cc1ccc(-c2ccccc2)cc1)NCc1ccccc1	27µM*	-16%	-5%	?	-21%	3%
O=C(NCc1ccccc1)C1CCCC1	nt	3%	nt	nt	nt	3%
COc1ccccc1OCC(=O)NNc1c2ccccc2nc2ccccc12	1%	-9%	-10%	-10%	?	?
COc1ccc(N=Nc2cc(C)c(O)c(CN3CCCCC3)c2)cc1	3%	?	28µM*	5%	22µM*	13µM*
CC(C)(C)c1csc(NC(=O)Cn2c(=O)oc3ccccc32)n1	27µM*	-9%	-27%	8%	6%	-20%
SMILES	PLK1 PBD inh	L3MBTL1 block	HP1b chromo inh	VDR inhibitor	JMJD2A Tudor	BAZ2B inh
CN1CCN(C(=O)NC2CCCCC2)CC1	-4%	-27%	?	11%	8.9µM*	50µM*
O=C(c1ccc(Cl)c(S(=O)(=O)N2CCCC2)c1)N1CCN(c2ccc(F)cc2)CC1	-12%	-28%	-14%	-3%	?	56µM*
CC(C)(C)c1cc(Cl)ccc1OCCn1ccnc1	-18%	-3%	?	14%	5µM*	40µM*
Cc1ccc(CCNC(=O)c2cc(C)nn2-c2ccccc2)cc1	0%	nt	28%	6%	-8%	-2%
CCCN1C(=O)c2cc(C(=O)Nc3cccc(C(C)=O)c3)ccc2C1Nc1cccc(C(C)=O)c1 (stereo not drawn)	-10%	nt	25%	-19%	-18%	-2%
Cc1cccc(C)c1OCCOCCN1CCN(C)CC1	-19%	-2%	25µM*!	3%	13µM*!	-29%
CC(C)n1cnc2c(=S)nc[nH]c21	-5%	6%	39%	-28%	?	50µM*
COc1cc(CN2CCN(c3cc(C)ccc3C)CC2)cc([N+](=O)[O-])c1O	-10%	nt	-22%	-14%	?	nt
CCOc1ccccc1NC(=O)Cn1c(=O)n(CCCC(=O)NCCOC)c(=O)c2cc(OC)c(OC)cc21	nt	nt	16%	-12%	-11%	5%
COc1ccc(-c2ccc(/C=C3\C(=O)N(c4ccccc4)N=C3c3ccccc3)o2)c([N+](=O)[O-])c1	?	-17%	3.5µM*	-6%	?	8.9µM*
Cc1ccc(Nc2nc3ccccc3c3nnc(C)n23)c(C)c1	nt	nt	21%	11%	-13%	-15%
CC1(CC(=O)N/N=C/c2cc([N+](=O)[O-])c(O)cc2O)OCCO1	9.5µM*	?	8.9µM*	?	?	50µM*
COCCNC(=S)N1CCN(Cc2cccc(OC)c2)CC1	3%	10%	49%	4%	3%	4%
COc1ccccc1C(=O)Nc1ccc2c(c1)nc1n2CCN(C2CCCCC2)C1	17µM*	nt	6%	?	?	-20%[57.1 µM]
Cc1ccc(OCCCC(=O)N2CCOCC2)cc1	12µM*	10%	0%	-3%	-10%[11.4 µM]	3%
C/C(N)=C(/C#N)C(=O)CSc1ncnc2ccccc12	27µM*	-8%	-6%	-1%	?	7%
Cc1ccc(-n2ccnc2SCC(=O)N(CC(C)C)C2CCS(=O)(=O)C2)c(C)c1 (stereo not drawn)	11µM*	-4%	-18%	?	20µM*	-30%
COC(=O)c1ccccc1NC(=O)NCc1ccncc1	21µM*	18%	18%	-2%	?	-13%
COc1ccc(NCC(=O)Nc2ccc(Cl)cc2C)c(OC)c1	-23%	-14%	?	-5%	50µM*	50µM*
